Compounds without any hit were thinned out: in the full panel of roughly 79,000, 15% have a hit. Cut-off read from the data, not from the text of the source: active = growth inhibition above about 70%; inactive = the rest.
Legend:
[1] = NCI Yeast Anticancer Drug Screen. Data for the rad50 strain (AID 155);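 note: 0% = growth of vehicle-only cultures of the same strain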; conditions: S. cerevisiae rad50 strain growth inhibition, active compounds read high; at 50.0 µM unless noted
Procedure, shortened: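 Yeast carrying a defined DNA repair defect were exposed to test compounds, and growth was compared with vehicle-treated controls to give percent inhibition.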

[2] = NCI Yeast Anticancer Drug Screen. Data for the mec2-1 strain (AID 157); conditions: S. cerevisiae mec2-1 strain, active compounds read high; at 50.0 µM unless noted
Procedure, shortened: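 Compounds were applied to mec2-1 yeast cells. Their growth was then compared with that of vehicle-treated cultures to give growth inhibition.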

[3] = NCI Yeast Anticancer Drug Screen. Data for the sgs1 mgt1 strain (AID 161);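 note: 0% = growth of cultures given vehicle only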; conditions: S. cerevisiae sgs1 mgt1 strain, active compounds read high; at 50.0 µM unless noted
Procedure, shortened: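 Compounds are added to genetically altered yeast, and growth is compared with cultures given vehicle alone to give percent inhibition.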

[4] = NCI Yeast Anticancer Drug Screen. Data for the cln2 rad14 strain (AID 165);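 note: 0% = growth equal to vehicle treated cultures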; conditions: S. cerevisiae cln2 rad14 strain, active compounds read high; at 50.0 µM unless noted
Procedure, shortened: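 Strain: cln2 rad14 yeast, altered in cell cycle control and DNA damage repair. Read-out: growth inhibition vs vehicle.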

[5] = NCI Yeast Anticancer Drug Screen. Data for the bub3 strain (AID 167); conditions: S. cerevisiae bub3 mutant strain, active compounds read high; at 50.0 µM unless noted
Procedure, shortened: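 Compounds were applied to a genetically altered yeast strain carrying a cell-cycle control defect. Growth inhibition was scored against vehicle-treated controls.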

[6] = NCI Yeast Anticancer Drug Screen. Data for the mlh1 rad18 strain (AID 175); conditions: S. cerevisiae mlh1 rad18 strain growth inhibition, active compounds read high; at 50.0 µM unless noted
Procedure, shortened: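 A repair-deficient yeast strain is exposed to test compound, and growth is scored relative to vehicle-treated controls.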

Measured: growth inhibition

Cc1ccc2oc3c(ccc(=O)n3C)c(=O)c2c1
inactive: [1] 28.6% | [2] 7.1% | [3] -17.6% | [4] -22.1% | [5] -35.5% | [6] -59.3%

CC(=C(C#N)C#N)c1csc2ccccc12
inactive: [1] 9.1% | [2] 14.8% | [3] -4.35% | [4] -34.5% | [5] -14.8% | [6] 21.9%

CC(C)(C)c1ccncc1
inactive: [1] 8.45% | [2] 16.1% | [3] -16.4% | [4] -10.2% | [5] 5.15% | [6] -4.65%

Cc1ccc(O)c(-c2ccnn2-c2ccccc2)c1
inactive: [1] 20.5% | [2] 33.9% | [3] 15.1% | [4] -10.8% | [5] 5.25% | [6] 35.8%

N#CC1CSCC1=O (stereo not given)
inactive: [1] -6.5% | [2] -8.8% | [3] -20.4% | [4] -12.8% | [5] 9.9% | [6] -1.9%

CC1=C(C(=O)Nc2ccccc2)C(c2ccccc2Cl)C(C(=O)Nc2ccccc2)=C(C)N1
inactive: [1] 14.8% | [2] -0.35% | [3] -6.25% | [4] 14.4% | [5] -11.7% | [6] 6.65%

CC(=O)Nc1c(C)cc([N+](=O)[O-])c2ccccc12
inactive: [1] -0.7% | [2] -2.45% | [3] -14.9% | [4] -9.45% | [5] 8.05% | [6] -13.3%

COC(=O)C(=O)C(C#N)c1ccccc1Cl (stereo not given)
inactive: [1] 3.45% | [2] -17.2% | [3] 0.35% | [4] 0.5% | [5] -5.75% | [6] 5.15%

NNC(=O)CC(=O)NN
inactive: [1] 6.9% | [2] 2.05% | [3] -11.4% | [4] -10.7% | [5] 2.95% | [6] 18.4%

CC(C)OC(=O)CC1NS(=O)(=O)c2ccccc21 (stereo not given)
inactive: [1] 3.9% | [2] 1% | [3] -9.7% | [4] 24.6% | [5] -16.6% | [6] 20.6%

O=CNC1c2ccccc2CCc2ccccc21
inactive: [1] -1.15% | [2] -12.9% | [3] -11.4% | [4] -2.45% | [5] -22.6% | [6] -5.85%

CN(C)N1C(=O)S/C(=C\c2ccc([N+](=O)[O-])cc2)C1=O
inactive: [1] -24.4% | [2] -14.3% | [3] 1.15% | [4] 6.3% | [5] -4.1% | [6] -16.2%

COc1ccc(C(=O)C(CN(C)C)CN(C)C)c(OC)c1
inactive: [1] 30.6% | [2] 30.8% | [3] 57% | [4] 32.9% | [5] 30.8% | [6] 64.2%

CCOC(=O)C12CCCC1(O)N(NC(N)=O)C(C)=C2C(=O)OC (stereo not given)
inactive: [1] 10.2% | [2] -5.1% | [3] 3.05% | [4] -69.1% | [5] -11.9% | [6] 6.2%

CN(C)c1ccc(/C=C/C(=O)N[C@@H]2C(=O)N3[C@@H]2SC(C)(C)[C@@H]3C(=O)O)cc1
inactive: [1] -10.3% | [2] -10.8% | [3] -11.9% | [4] 6.35% | [5] -12.8% | [6] 12.8%

CN(C)/C(N)=N\c1nc(O)cc(=O)[nH]1
inactive: [1] 6.7% | [2] -19.6% | [3] -0.05% | [4] -0.6% | [5] 10.7% | [6] 10.1%

O=C1c2ccccc2CC(c2ccccc2)N1c1ccccc1 (stereo not given)
inactive: [1] 51.1% | [2] 0.4% | [3] 31.4% | [4] -22.4% | [5] 3.55% | [6] 32.1%

O=C(CCC(=O)Nc1ccc(Cl)c(Cl)c1)Cc1nc2ccccc2o1
inactive: [1] -8.25% | [2] -24.4% | [3] -11.2% | [4] 18.6% | [5] -13.7% | [6] 1.1%

c1c[nH]c(CN2CCOCC2)n1
inactive: [1] -32% | [2] -28.9% | [3] -43.4% | [4] 2.5% | [5] -38.9% | [6] -5.15%

Oc1ccc(/C=C\c2cnccn2)cc1
inactive: [1] 27.6% | [2] 7.3% | [3] 0.45% | [4] 5.55% | [5] 30.8% | [6] 7.6%

Reference: PubChem BioAssay (NCI)
